Screening results: PubChem BioAssay, several laboratories
ADAM10 inh: ADAM10 inhibition, QFRET primary screen; AID 720582; recombinant ADAM10, EDANS/DABCYL FRET peptide cleavage, 3 h; actives 0.62% (n = 370,000); inhibition, % at 7 µM;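 active = inhibition above a per-campaign cutoff equal to the mean of compounds falling between control-based bounds plus 3 SD, cut at about 20% in these data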;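 note: 0% = DMSO wells while the 100% control is not disclosed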
Target sequence (O14672 214-748 limits assumed): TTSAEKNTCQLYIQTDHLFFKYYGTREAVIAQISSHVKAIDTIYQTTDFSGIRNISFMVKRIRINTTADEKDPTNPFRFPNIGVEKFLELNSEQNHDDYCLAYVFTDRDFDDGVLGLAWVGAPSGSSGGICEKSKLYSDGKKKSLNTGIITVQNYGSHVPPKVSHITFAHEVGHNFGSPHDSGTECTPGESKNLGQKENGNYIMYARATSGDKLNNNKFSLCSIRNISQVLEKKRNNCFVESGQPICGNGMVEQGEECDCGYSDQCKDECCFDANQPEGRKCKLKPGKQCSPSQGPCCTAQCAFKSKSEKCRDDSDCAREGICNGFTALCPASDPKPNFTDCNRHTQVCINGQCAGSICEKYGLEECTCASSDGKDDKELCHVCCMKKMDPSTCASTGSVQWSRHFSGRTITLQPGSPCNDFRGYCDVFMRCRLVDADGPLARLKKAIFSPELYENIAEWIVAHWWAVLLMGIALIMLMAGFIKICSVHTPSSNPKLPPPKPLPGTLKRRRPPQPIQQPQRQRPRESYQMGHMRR
NR3A LBD binder: modulators (binders) of human NR3A ligand-binding domain | NR3A LBD differential scanning fluorimetry, Tm shift; 0% = protein alone, 100% = glycine-bound protein | Tm shift relative to glycine control, % at 25 µM | actives 2.5% (n = 340,000) | AID 1259313;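 active = melting temperature shift of at least 10% of the positive control shift, at one fixed dose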
ADAM17 inh: ADAM17 inhibition, QFRET primary screen | P78536 | recombinant ADAM17, EDANS/DABCYL FRET peptide cleavage | inhibition, % at 6.95 µM | actives 0.83% (n = 370,000) | AID 720648;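 active = inhibition above the mean of compounds lying between control limits plus 3 SD, set per campaign, cut at about 8.5% in these data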;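 note: 0% = DMSO-only wells as the low control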
aDG glyco act: alpha-DG glycosylation activation; Pro5-aDG cells, alpha-DG glycosylation AlphaScreen (IIH6); 0% Pro5, 100% B10-LARGE cell signal; activation, % at 10 µM; actives 0.22% (n = 360,000);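 active = activation of at least 8% versus controls, or a plate z-score of at least 8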;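 note: Pro5 are CHO cells carrying HIG-tagged alpha-DG that lacks glycosylation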
FAS TE block: blocks the thioesterase domain of human fatty acid synthase. P49327. recombinant FAS-TE, OMFH fluorogenic substrate, fluorescence endpoint. inhibition, % at 15 µM. actives 0.67% (n = 360,000);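 active = compounds whose normalised, plate-corrected inhibition of enzyme fluorescence in the single-dose primary screen is 50% or more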;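 note: 0% = DMSO with enzyme and 100% = substrate without enzyme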
Starred values were filed as active, the others as inactive; i = inactive; / = not tested or not shown. Only some compounds are listed: those with a hit (about 4% of all), similar ones and a draw of the others.

SMILES | ADAM10 inh | NR3A LBD binder | ADAM17 inh | aDG glyco act | FAS TE block
Cc1ccc(S(=O)(=O)Nc2nc(-c3ccccc3)cs2)cc1 | -6 | -4 | -4 | 0 | 2
CC(C)(C)OC(=O)[C@H](Cc1ccccc1)NC(=O)c1nc[nH]c1C(=O)N1CCNCC1 | -3 | 0 | -2 | 0 | -9
O=C(OCc1c(-c2ccccc2)ncc2ccccc12)c1ccc(F)cc1 | -6 | 14* | -3 | 1 | 35
O=C(CSc1nnc(NC(=O)c2ccco2)s1)Nc1cccc(F)c1 | -6 | 28* | 0 | 0 | -4
O=C(NCc1cccnc1)c1cc(-c2ccc(Cl)cc2)oc1C(F)(F)F | 2 | -7 | -2 | 0 | 10
CCOC(=O)c1c(C)c2c(=O)[nH]cnc2n1-c1ccccc1 | 10 | 0 | -4 | 0 | -2
Cc1cccc(C)c1NC(=O)CN(C)CC(=O)Nc1ccccc1Oc1ccccc1 | -8 | -2 | -4 | 1 | 0
CCOc1ccc(C(=S)N2CCOCC2)cc1OCC | -11 | 1 | 4 | 0 | -9
N=c1oc2cc(O)ccc2cc1C(=O)Nc1ccc(Cl)cc1 | i | 20* | -282 | 0 | 2
CCOc1ccc(/C=N/NC(=O)c2cc3ccccc3cc2OC)cc1 | -24 | 24* | -10 | 0 | 17
Cc1ccc(NC(=O)C(=O)NCCN2CCN(Cc3ccc([N+](=O)[O-])cc3)CC2)cc1 | -8 | -1 | 0 | 1 | -6
COC(=O)C(C(=O)OC)c1ccc(-n2cccc2)cc1 | -4 | 0 | -5 | 1 | -1
Clc1ccc2c(-c3ccccc3)nc(-c3cccs3)nc2c1 | -2 | / | -1 | 0 | 0
O=C(Nc1ccc(S(=O)(=O)N2CCCC2)cc1)c1cccc(OC(F)F)c1 | -7 | 19* | 2 | 0 | 13
C=CCNC(=O)c1ccccc1NC(=O)c1ccc(Cl)c(S(=O)(=O)Nc2ccccc2)c1 | 27* | 14* | 7 | 0 | 23
O=C(Nc1cccc(Cl)c1)C1C2CCC3C(CCC21)C3(Cl)Cl (configuration not stated) | 14 | 14* | 7 | 1 | 35
CC(C)Cc1csc(NC(=O)c2ccccc2Cl)c1C(=O)O | 3 | 12* | 2 | 0 | -1
O=C(Nc1ccc(Cl)cc1)N(C1=NCCC1)c1ccc(OC(F)F)cc1 | 0 | 23* | 0 | 0 | 35
COc1cccc(-n2nnc3c(=O)n(CC(=O)NCC4CCCO4)cnc32)c1 (configuration not stated) | -7 | 3 | -7 | 0 | -5
COc1ccc2[nH]c(C)c(CCNC(=S)Nc3cc(C)cc(C)c3)c2c1 | -7 | 0 | 0 | 0 | 4
COc1ccccc1Nc1ccc([N+](=O)[O-])cc1N | 13 | -2 | 5 | 0 | 8
Cc1ccc(NC(=O)CCC(=O)N/N=C/c2ccc(O)cc2O)cc1 | -25 | 4 | -7 | 0 | -3
CCCCNC(=O)C1=C(N)C(C(=O)Nc2ccc(C)c(S(=O)(=O)N3CCCCC3)c2)SC1=Nc1ccc(C)cc1C (configuration not stated) | 40* | 24* | 16* | 0 | 10
CCN1C(=O)[C@H]2[C@@H](c3ccc(C)cc3)N[C@]3(CCCN(Cc4ccc(C(F)(F)F)cc4)C3=O)[C@H]2C1=O | -19 | / | -4 | 0 | 3
Cc1cs/c(=N\N=C\c2ccccc2)n1Cc1ccco1 | 3 | 4 | 3 | 0 | 13
SMILES | ADAM10 inh | NR3A LBD binder | ADAM17 inh | aDG glyco act | FAS TE block
O=C(Nc1ccc(Cl)cc1)c1nc[nH]c1C(=O)NCCCCNC(=O)c1[nH]cnc1C(=O)Nc1ccc(Cl)cc1 | 2 | 26* | -7 | 0 | 7
Cc1c(Cl)cccc1NC(=O)COC(=O)CCc1nc2ccccc2n1-c1ccccc1 | 13 | 25* | 5 | 0 | 6
Cc1ccc(C23CC4CC(CC(CN)(C4)C2)C3)cc1 | 3 | -1 | 0 | 9.5* | -9
O=[N+]([O-])c1ccc(CP(=O)(c2ccccc2)c2ccccc2)cc1 | 6 | 1 | -4 | 0 | 3
S=c1nc(NCc2cccc(Cl)c2)c2ccccc2[nH]1 | 3 | 15* | 2 | 0 | 4
COC(=O)CSc1nc2nc(C)c(Br)cc2[nH]1 | -3 | 0 | 2 | 0 | -8
Cc1cn(C2CCCCO2)c(=O)nc1NO (configuration not stated) | 3 | 2 | 0 | 0 | -9
CCOc1ccc(/C=N/NC(=O)c2cc(-c3cccn3C)n[nH]2)cc1 | -2 | 22* | -2 | 0 | -1
O=C(c1ccc2c(c1)OCO2)N1CCC2(CC1)Oc1ccc(F)cc1C(=O)C21CC(c2ccc(Cl)cc2)=NO1 (configuration not stated) | 0 | -2 | 0 | 0 | 31
Cc1c(/C=N/NC(=O)c2ccc(O)cc2)c2ccccn2c1C(=O)c1ccc(F)cc1 | -2 | 18* | -3 | 0 | -1
CC(=O)Nc1ccc(S(=O)(=O)NCc2nc(-c3ccccc3)no2)cc1 | -2 | -1 | -2 | 0 | -3
S=C(NCc1ccc2[nH]c3c(c2c1)CCCC3)Nc1ccccc1Cl | 12 | 11* | 3 | 0 | 12
CC1CC2(C)C(=CC1=O)CCC1C2C(O)CC2(C)C1CCC2(O)C(=O)CO (configuration not stated) | -6 | -1 | -4 | 0 | 0
CCOC(=O)/C(=N\Nc1ccc(C(C)=O)cc1)c1csc(Nc2ccccc2)n1 | 0 | 15* | 2 | 0 | -11
COc1ccc(/C=N/NS(=O)(=O)c2ccc(C)cc2)cc1OC(=O)c1ccccc1 | 5 | 10* | 3 | 0 | 23
COc1ccc(-c2csc(/C(C#N)=C\c3ccc(OC)c([N+](=O)[O-])c3)n2)cc1 | -1 | 33* | 1 | 0 | 30
Cc1cccc(C(=O)Nc2ccc(C(=O)Nc3ccc(O)cc3)cc2)c1 | -20 | 38* | -6 | 0 | -6
CCOC1=C2[C@@H](CN(S(=O)(=O)c3ccccc3C)[C@H]2c2ccc(Cl)cc2)[C@H]2C(=O)N(C3CCCCC3)C(=O)[C@H]2C1 | -2 | / | 4 | 0 | /
C[C@H](CO)N1C[C@H](C)[C@@H](CN(C)C(=O)NC2CCCCC2)Oc2ccc(NC(=O)CCC(F)(F)F)cc2C1=O | 2 | 0 | -3 | 0 | -6
O=C(Nc1nc(-c2cc(Cl)sc2Cl)cs1)c1ccc(Br)s1 | -11 | -2 | -9 | 0 | 8
Cc1ccc(-c2cc(C(=O)N/N=C/C(Br)=C/c3ccccc3)n[nH]2)o1 | 10 | 29* | 4 | 0 | 6
Clc1ccc(Nc2nc(-c3ccncc3)cs2)cc1 | 0 | 10* | -3 | 4 | -9
O=C(NCCc1ccccc1)Nc1cccc(Cl)c1 | -2 | 20* | 7 | 1 | 3
COc1ccc(NC(=O)Nc2ccc(OCc3ccccc3)cc2)cn1 | -5 | 29* | 1 | 0 | -2
COc1ccc(Nc2nc(NCc3ccco3)nc(N/N=C/c3ccccc3F)n2)cc1 | 10 | 16* | 4 | 0 | 24
